Source: PubChem BioAssay (NCATS)
Records with an inconclusive call do not appear. Entries that show only a call come without a potency. A number with no mark means an inactive call. Active and inactive are the calls of the source. The call rests on the fitted dose curve; in most records, active means well fitted inhibition curve with a large enough effect; inconclusive means small, poorly fitted or top-dose-only effect; inactive means no such curve, though single readings can be large or run the other way.

Key:
[1] = system: Zika virus NS2B-NS3 protease (unlinked complex); test: Primary screen GU Rhodamine qHTS for Zika virus inhibitors: Unlinked NS2B-NS3 protease assay (AID 1347159); further: nearly all actives have a fitted effect of over 60% in size
Summary of the method: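 Unlinked NS2B/NS3, 25 nM; Rhod110 peptide, 1.5 microM; compounds, up to 114 microM. Reaction run 15 min at RT in 10 mM Tris-HCl pH 8.0, 0.01% Tween 20; kinetic fluorescence change fitted with a 4-parameter Hill model.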

[2] = system: Zika virus NS2B-NS3 protease (linked construct); test: Primary screen NINDS Rhodamine qHTS for Zika virus inhibitors (AID 1347160); further: nearly all actives have a fitted effect of over 55% in size
Summary of the method: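 Single-chain NS2B-NS3 protease, 25 nM, pH 8.0; compounds preincubated 15 min. Activity: Rhodamine110 release from 1.5 microM substrate over 15 min, room temperature, data fitted to 4-parameter Hill.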
Potency means the concentration at half of the fitted maximal effect.

COC1CCN(c2cccc(-c3cc(NC(C)=O)nc(-n4nc(C)cc4C)n3)n2)CC1
Potency [1]: inactive
Potency [2]: inactive

CN1CCN(Cc2ccc(NC(=O)Cc3ccc(Oc4cc(NC(=O)C5CC5)ncn4)cc3)cc2C(F)(F)F)CC1
Potency [1]: inactive
Potency [2]: inactive

C=C1C(=O)O[C@@H]2C[C@H](C)[C@@H]3CC(=O)C(C)=C3C[C@H]12
Potency [1]: inactive
Potency [2]: inactive

N#Cc1ccc2ncnc(NCCc3ccccc3)c2c1
Potency [1]: inactive
Potency [2]: inactive

COc1ccc(NC(=O)c2ccc(-c3ccc(C(=N)N)cc3C)cc2)cc1N1CCN(C)CC1
Potency [1]: inactive
Potency [2]: inactive

COc1cc(CCO)ccc1O[C@@H]1O[C@H](CO)[C@@H](O)[C@H](O)[C@H]1O
Potency [1]: inactive
Potency [2]: inactive

O=C(NCCN1CCN(c2cccc3c2OCCO3)CC1)c1ccc(F)cc1
Potency [1]: inactive
Potency [2]: inactive

CNCCN1CCC(c2cc(CN(C)C(=O)c3cccc(Oc4ccccc4)c3)ccn2)CC1
Potency [1]: inactive
Potency [2]: inactive

CCN(Cc1ccccc1)C(=O)Cn1c(=O)n(C)c2cnc(-c3ccccc3)nc21
Potency [1]: inactive
Potency [2]: inactive

N#Cc1ccc(Nc2nc(-c3ccc(O)cc3O)cs2)cc1C(F)(F)F
Potency [1]: 10 µM (active)
Potency [2]: 17.8 µM (active)

Cc1cc(Nc2nc(-c3ccccc3)nc3ccccc23)n[nH]1
Potency [1]: inactive
Potency [2]: inactive

NC(=O)c1cnc(N[C@@H]2CCCC[C@H]2N)nc1Nc1cccc(-n2nccn2)c1
Potency [1]: inactive
Potency [2]: inactive

CNC1CN(c2ccc3c(=O)c(C(=O)O)cn(-c4nccs4)c3n2)CC1OC (stereo not drawn)
activity change, negative = inhibition [1]: 18.7% [at 19.1 µM]
activity change, negative = inhibition [2]: 19.1% [at 10.7 µM]

COc1ccc(CCc2nc3c(C)c(-c4c(C)noc4C)c(C)cc3n2CCN2CCOCC2)cc1
Potency [1]: inactive
Potency [2]: inactive

CO[C@H]1[C@@H](O)[C@H](O[C@H]2CC[C@@]3(C)C(CCC4C3CC[C@]35COC6(COC(=O)C6)C3CCC45O)C2)O[C@@H](C)[C@@H]1OC1OC(CO)C(OC2OC(CO)C(O)C(O)C2O)C(O)C1O (stereo partly drawn)
Potency [1]: inactive
Potency [2]: inactive

COC1CC(O[C@H]2CC[C@]3(C)C4CC[C@]5(C)C(C6=CC(=O)OC6)=CCC56OC46CC[C@@H]3C2)OC(C)C1O[C@@H]1O[C@H](CO[C@@H]2O[C@H](CO)[C@@H](O)[C@H](O)[C@H]2O)[C@@H](O)[C@H](O)[C@H]1O (stereo partly drawn)
Potency [1]: inactive
Potency [2]: inactive

CC(CCC1(O)OC2CC3C4CC=C5C[C@@H](O[C@@H]6O[C@H](CO)[C@@H](O[C@@H]7O[C@@H](C)[C@H](O)[C@@H](O)[C@H]7O)[C@H](O)[C@H]6O[C@@H]6O[C@@H](C)[C@H](O)[C@@H](O)[C@H]6O)CC[C@]5(C)C4CC[C@]3(C)[C@@]2(O)[C@@H]1C)CO[C@@H]1O[C@H](CO)[C@@H](O)[C@H](O)[C@H]1O (stereo partly drawn)
Potency [1]: inactive
Potency [2]: inactive

CC(=O)O[C@@H]1[C@H](O[C@@H]2O[C@@H](CO)[C@H](O)[C@H]2O)[C@@H](O[C@@H]2O[C@@H](C)[C@H](O[C@@H]3OC[C@@H](O)[C@H](O)[C@H]3O)[C@@H](O)[C@H]2O)[C@H](OC(=O)[C@]23CCC(C)(C)C[C@H]2C2=CCC4[C@@]5(C)CC[C@H](O[C@@H]6O[C@H](C(=O)O)[C@@H](O)[C@H](O)[C@H]6O[C@@H]6O[C@H](CO)[C@H](O)[C@H](O)[C@H]6O)[C@@](C)(C=O)C5CC[C@@]4(C)[C@]2(C)C[C@H]3O)O[C@@H]1C (stereo partly drawn)
activity change, negative = inhibition [1]: 1.92% [at 19.1 µM]
activity change, negative = inhibition [2]: 10.8% [at 10.7 µM]

O=C(O)CCc1nccc2c1[nH]c1ccccc12
Potency [1]: inactive
Potency [2]: inactive

O=C(NCc1ccccc1-c1ccccc1C(=O)NCCc1ccccn1)OCc1ccccc1
Potency [1]: inactive
Potency [2]: inactive

CC(C)(C)[C@H](NC(=O)c1ccc(N)c(Cl)c1)C(=O)N1CCC[C@H]1C(=O)N[C@H](C#N)CC(=O)O
Potency [1]: inactive
Potency [2]: inactive

COc1c2c(c(C)c3c1C(=O)OC3)O[C@@]1(C)C[C@@H](OC(C)=O)[C@]34O[C@](OC)(CC[C@]3(C)[C@H]1C2)OC4(C)C
Potency [1]: inactive
Potency [2]: inactive

COc1ccc(CN2CCN(C(=O)CCNC(=O)c3ccc(C(C)(C)C)cc3)CC2)cc1
Potency [1]: inactive
Potency [2]: inactive

C[C@@H]1C[C@H]2O[C@@]3(O[C@@H]2C(C)(C)O)C(O)[C@@]2(C)C4CCC5C(C)(C)[C@@H](O[C@H]6OC[C@H](O)[C@@H](O)[C@@H]6O)CC[C@@]56C[C@@]46CC[C@]2(C)C13 (stereo partly drawn)
Potency [1]: inactive
Potency [2]: inactive
